Inconclusive results are not listed. Active and inactive are the calls of the source. Unless noted, calls follow the shape of the dose curve; as a rule, active = well fitted curve in the direction sought with a large enough effect in the repeat runs; inconclusive = weak or mixed curves; inactive = no such curve, though single readings can be large; an effect the other way counts as inactive or inconclusive.
Key:
[1] = qHTS assay to identify small molecule agonists of the vitamin D receptor (VDR) signaling pathway - cell viability counter screen (AID 743224); also: series mostly up to about 63 µM; nearly all actives have a fitted effect of over 50% in size
Procedure, shortened: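 VDR-bla cells were preincubated 4 h at 37C/5% CO2, then exposed to compounds for 16 h. After the 2 h room-temperature bla FRET read, CellTiter-Glo was added to the same wells and luminescence read after 30 min.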

[2] = qHTS assay to identify small molecule antagonists of the vitamin D receptor (VDR) signaling pathway - cell viability counter screen (AID 743225); also: nearly all actives have a fitted effect of over 50% in size
Procedure, shortened: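 HEK293T VDR-bla; cpd + 1a,25-(OH)2D3 3 nM final, 16 h 37C/5% CO2; B/G FRET substrate 2 h RT; then CellTiter-Glo 30 min RT, luminescence.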

[3] = qHTS assay to identify small molecule agonists of the NFkB signaling pathway (AID 1159509; active = well fitted curve in the direction sought with a large enough effect in the signal ratio in the repeat runs, not every such curve was filed as active; the % refers to the signal ratio; also: series mostly up to about 61 µM)
Procedure, shortened: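 NFkB-bla ME-180 cells carry a beta-lactamase reporter under an NF-kB response element. They were plated overnight, then exposed to compounds for 5 h at 37 C. Read-out is LiveBLAzer FRET after 1.5 hr at room temperature (405 nm excitation; 460/530 nm emission).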

[4] = qHTS assay to identify small molecule agonists of the endoplasmic reticulum stress response signaling pathway (AID 1159516; active = well fitted activation curve with a large enough effect in the signal ratio in the repeat runs, not every such curve was filed as active; the % refers to the signal ratio)
Procedure, shortened: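 CellSensor ESRE-bla HeLa cells, carrying a beta-lactamase reporter driven by the ER stress response element, were plated overnight and exposed to compounds for 5 hr at 37 C. Reporter activity was read as FRET substrate fluorescence after 2 hr at room temperature.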

[5] = qHTS assay to identify small molecule agonists of the endoplasmic reticulum stress response signaling pathway - cell viability counter screen (AID 1159517; calls by dose curve; also: series mostly up to about 61 µM; nearly all actives have a fitted effect of over 50% in size)
Procedure, shortened: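 HeLa cells carrying an ESRE-driven beta-lactamase reporter receive compound for 5 hr at 37 C. Cell viability is then gauged with CellTiter-Glo by luminescence, 30 min at room temperature.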

[6] = qHTS assay to identify small molecule antagonists of the retinoid-related orphan receptor gamma (ROR-gamma) signaling pathway - cell viability counter screen (AID 1159520); also: nearly all actives have a fitted effect of over 50% in size
Procedure, shortened: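 Cytotoxicity was read from cellular ATP (CellTiter-Glo luminescence) after 16 hr at 37 C with 1 uM doxycycline induction. The inducer was added 2 hr after compound transfer to Tet-on ROR gamma CHO cells.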

[7] = target: Nuclear receptor ROR-gamma (Homo sapiens) (UniProt P51449); assay: qHTS assay to identify small molecule antagonists of the retinoid-related orphan receptor gamma (ROR-gamma) signaling pathway (AID 1159521)
Procedure, shortened: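 Cells were plated, rested 4 h at 37 C, exposed to compounds for 2 h, then given 1 uM final doxycycline hyclate to induce RORγ expression. After 16 h, ONE-Glo luminescence from the ROR response element reporter was measured.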

[8] = qHTS assay to identify small molecule agonists of the AP-1 signaling pathway - cell viability counter screen (AID 1159525; calls by dose curve; also: nearly all actives have a fitted effect of over 55% in size)
Procedure, shortened: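 Luminescent ATP readout (Cell Titer Glo, 30 min RT), normalised to DMSO and tetra n-octyl ammonium bromide controls. Cells were ME-180 AP-1-bla in 0.5% dialyzed FBS Opti-MEM, with a 5 h, 37 °C compound exposure.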

[9] = qHTS assay to identify small molecule agonists of the AP-1 signaling pathway (AID 1159526; calls by dose curve)
[10] = target: Retinoic acid receptor RXR-alpha (Homo sapiens) (UniProt P19793); assay: qHTS assay to identify small molecule agonists of the RXR signaling pathway (AID 1159527; calls by dose curve; also: nearly all actives have a fitted effect of over 35% in size)
Sequence of Retinoic acid receptor RXR-alpha (Homo sapiens) (P19793 whole entry, looked up): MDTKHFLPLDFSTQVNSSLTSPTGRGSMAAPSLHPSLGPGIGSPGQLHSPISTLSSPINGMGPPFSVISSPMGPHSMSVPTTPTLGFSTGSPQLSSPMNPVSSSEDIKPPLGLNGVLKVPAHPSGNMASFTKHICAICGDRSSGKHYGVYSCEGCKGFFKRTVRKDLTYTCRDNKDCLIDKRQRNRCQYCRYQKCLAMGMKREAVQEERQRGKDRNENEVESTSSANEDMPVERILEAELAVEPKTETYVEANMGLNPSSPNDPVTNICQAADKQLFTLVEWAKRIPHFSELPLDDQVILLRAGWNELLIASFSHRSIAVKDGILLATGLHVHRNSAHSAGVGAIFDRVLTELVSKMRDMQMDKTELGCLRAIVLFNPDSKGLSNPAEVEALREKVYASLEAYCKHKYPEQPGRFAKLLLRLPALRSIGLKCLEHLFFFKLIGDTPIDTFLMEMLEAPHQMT
Procedure, shortened: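 Cells plated at 2,000/well, rested 5 hr at 37 C, pin-dosed with DMSO compound solutions, incubated 16 hr, then loaded with B/G FRET substrate for 2 hr at RT before dual-emission fluorescence reading.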

[11] = qHTS assay to identify small molecule agonists of the RXR signaling pathway - cell viability counter screen (AID 1159529)
Procedure, shortened: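 Steps: seed RXR-alpha-UAS-bla HEK 293T cells in assay medium containing 2% charcoal-stripped FBS; incubate 5 hr; add compounds in DMSO; incubate 16 hr at 37 C; after the bla read, add CellTiter-Glo and read luminescence at 30 min.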

[12] = qHTS assay to identify small molecule antagonists of the retinoid acid receptor (RAR) signaling pathway - cell viability counter screen (AID 1159551); also: nearly all actives have a fitted effect of over 35% in size
Procedure, shortened: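 C3RL4 cells were seeded overnight at 37 C, then treated with compounds plus 1 uM (final) retinol for 6 h at 37 C. Viability was read as ATP by CellTiter-Glo luminescence after 30 min at room temperature.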

[13] = qHTS assay to identify small molecule antagonists of the retinoic acid receptor (RAR) signaling pathway (AID 1159552; also: nearly all actives have a fitted effect of over 50% in size)
Procedure, shortened: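 Retinol at 1 uM final stimulated RARE-luciferase expression in C3RL4 cells exposed to test compounds for 6 hr at 37 C. Reduced luminescence, read 30 min after detection reagent, indicated pathway antagonism.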

[14] = qHTS assay to identify small molecule agonists of the retinoic acid receptor (RAR) signaling pathway (AID 1159553)
Procedure, shortened: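 C3RL4 cells carrying a RARE luciferase reporter were plated overnight at 37 C, then exposed to compounds in DMSO for 6 hr at 37 C and 5% CO2. Luminescence was read 30 min after luciferase reagent addition at room temperature.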

[15] = qHTS assay to identify small molecule antagonists of the estrogen related receptor (ERR) signaling pathway from Tox21 library - cell viability counter screen (AID 1224834); also: nearly all actives have a fitted effect of over 30% in size
Procedure, shortened: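 ERR reporter cells were plated 6 h before compound addition, then exposed to test compounds in DMSO for 17.5 h at 37 C. Viability was read as CellTiter-Fluor fluorescence after a 30-minute incubation at 37 C.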

[16] = target: Luciferin 4-monooxygenase (Photinus pyralis) (UniProt P08659); assay: qHTS assay to identify small molecule inhibitors of firefly luciferase (AID 1224835); also: series mostly up to about 120 µM; nearly all actives have a fitted effect of over 25% in size
Sequence of Luciferin 4-monooxygenase (Photinus pyralis) (P08659 whole entry, looked up): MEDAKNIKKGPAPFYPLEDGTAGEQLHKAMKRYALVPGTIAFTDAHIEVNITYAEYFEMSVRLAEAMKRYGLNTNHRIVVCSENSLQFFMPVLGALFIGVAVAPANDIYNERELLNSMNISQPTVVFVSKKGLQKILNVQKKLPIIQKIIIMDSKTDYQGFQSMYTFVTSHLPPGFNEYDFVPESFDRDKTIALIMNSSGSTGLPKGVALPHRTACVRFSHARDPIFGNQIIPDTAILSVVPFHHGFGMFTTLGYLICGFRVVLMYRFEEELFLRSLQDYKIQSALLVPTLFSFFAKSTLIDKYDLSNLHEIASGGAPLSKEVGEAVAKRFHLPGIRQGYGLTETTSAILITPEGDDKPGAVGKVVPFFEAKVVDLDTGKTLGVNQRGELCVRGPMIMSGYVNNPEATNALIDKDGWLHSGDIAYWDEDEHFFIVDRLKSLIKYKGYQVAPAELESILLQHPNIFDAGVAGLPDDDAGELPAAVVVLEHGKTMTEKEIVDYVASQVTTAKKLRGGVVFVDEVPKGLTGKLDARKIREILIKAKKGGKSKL
Procedure, shortened: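 Inhibition of purified Photinus luciferase is measured by luminescence. Substrate levels (D-luciferin, ATP) sit at their KM values. Each compound is tested in a concentration series.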

[17] = qHTS assay to identify small molecule agonists of the constitutive androstane receptor (CAR) signaling pathway - cell viability counter screen (AID 1224836); also: series mostly up to about 92 µM; nearly all actives have a fitted effect of over 45% in size
Procedure, shortened: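 Cells were seeded and incubated 4 hrs. Compounds were added across 15 concentrations together with PK11195 at 0.75 uM final. Plates were incubated 23 hrs at 37 C. CellTiter-Fluor was added and fluorescence measured.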

[18] = qHTS assay to identify small molecule antagonists of the constitutive androstane receptor (CAR) signaling pathway - cell viability counter screen (AID 1224837); also: series mostly up to about 92 µM; nearly all actives have a fitted effect of over 45% in size
Procedure, shortened: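 HepG2 cells stably expressing hCAR and a CYP2B6-2.2kb reporter were plated and pre-incubated 4 hr at 37 C/5% CO2, then given compounds at 15 concentrations plus 50 nM CITCO (final). After 23 hr, viability was read by CellTiter-Fluor fluorescence.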

[19] = target: Nuclear receptor subfamily 1 group I member 3 (Homo sapiens) (UniProt Q14994); assay: qHTS assay to identify small molecule antagonists of the constitutive androstane receptor (CAR) signaling pathway (AID 1224838); also: nearly all actives have a fitted effect of over 40% in size
Sequence of Nuclear receptor subfamily 1 group I member 3 (Homo sapiens) (Q14994 whole entry, looked up): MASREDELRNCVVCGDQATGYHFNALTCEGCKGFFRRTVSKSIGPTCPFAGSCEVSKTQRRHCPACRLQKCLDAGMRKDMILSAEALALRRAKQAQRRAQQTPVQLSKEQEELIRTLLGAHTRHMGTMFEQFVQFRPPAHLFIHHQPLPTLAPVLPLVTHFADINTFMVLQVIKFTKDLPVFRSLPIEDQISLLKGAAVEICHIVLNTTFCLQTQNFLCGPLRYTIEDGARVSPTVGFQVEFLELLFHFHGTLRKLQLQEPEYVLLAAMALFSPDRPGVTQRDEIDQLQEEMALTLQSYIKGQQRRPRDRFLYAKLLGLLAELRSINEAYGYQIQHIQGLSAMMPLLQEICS
Procedure, shortened: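 HepG2 cells stably co-transfected with hCAR and a CYP2B6-2.2kb luciferase reporter were seeded 4 h before compound addition at 15 concentrations. Cells were stimulated with 50 nM CITCO (final) for 24 h at 37 C; luciferase luminescence was then read.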

Measured: Potency

O=C(O)CSCC(=O)NC1CCSC1=O (configuration not stated)
inactive: [1] | [2] | [3] | [4] | [5] | [6] | [7] | [8] | [9] | [10] | [11] | [12] | [13] | [14] | [15] | [16] | [17] | [18] | [19]

COC(=O)CCCCC(=O)O
inactive: [1] | [2] | [3] | [4] | [5] | [6] | [7] | [8] | [9] | [10] | [11] | [12] | [13] | [14] | [15] | [16] | [17] | [18] | [19]

CC(=O)C1C(=O)C=C(C)OC1=O (configuration not stated)
inactive: [1] | [2] | [4] | [5] | [6] | [7] | [8] | [9] | [10] | [11] | [12] | [13] | [14] | [15] | [16] | [17] | [18] | [19]

CC(C)NCC(O)c1ccc2ccccc2c1 (configuration not stated)
inactive: [1] | [2] | [3] | [4] | [5] | [6] | [7] | [9] | [10] | [11] | [12] | [13] | [14] | [15] | [16] | [17] | [19]

CCCCCCCCCOC(=O)CCCCC(=O)OCCCCCCC
inactive: [1] | [2] | [3] | [4] | [5] | [6] | [7] | [8] | [9] | [10] | [11] | [12] | [13] | [14] | [15] | [16] | [17] | [19]

CCN(CC)CCN
inactive: [1] | [2] | [3] | [4] | [5] | [6] | [7] | [8] | [9] | [10] | [11] | [12] | [13] | [14] | [15] | [16] | [17] | [18] | [19]

CN(C)CCOC(=O)C(c1ccccc1)C1(O)CCCC1 (configuration not stated)
inactive: [2] | [3] | [4] | [5] | [6] | [7] | [8] | [9] | [10] | [11] | [12] | [13] | [14] | [15] | [16] | [17] | [18] | [19]

c1ccc2cnccc2c1
inactive: [1] | [2] | [3] | [4] | [5] | [6] | [7] | [8] | [9] | [10] | [11] | [12] | [13] | [14] | [15] | [16] | [18] | [19]

OCCN1CCOCC1
inactive: [1] | [2] | [3] | [4] | [5] | [6] | [7] | [8] | [9] | [10] | [11] | [12] | [13] | [14] | [15] | [16] | [17] | [18] | [19]

O=C1OCCO1
inactive: [1] | [2] | [3] | [4] | [5] | [6] | [7] | [9] | [10] | [11] | [12] | [13] | [14] | [15] | [16] | [17] | [18] | [19]

C=CCCCCCCCC
inactive: [1] | [2] | [3] | [4] | [5] | [6] | [7] | [8] | [9] | [10] | [11] | [12] | [13] | [14] | [15] | [16] | [17] | [18] | [19]
